# According to publication PMC10726135, “HNF4α isoforms regulate the circadian balance between carbohydrate and lipid metabolism in the liver”:
# Whole data set: some 18,000 sequences, median “log2 normalized intensity” near 0.39, cut for the highest 2% near 6.6. The list comes from a sample in which the highest values are over-represented; it also holds similar and randomly drawn sequences.
# Target: T1, HNF4alpha2 (COS-7 nuclear extract) (Homo sapiens, UniProt P41235 1-474)
# T1 sequence: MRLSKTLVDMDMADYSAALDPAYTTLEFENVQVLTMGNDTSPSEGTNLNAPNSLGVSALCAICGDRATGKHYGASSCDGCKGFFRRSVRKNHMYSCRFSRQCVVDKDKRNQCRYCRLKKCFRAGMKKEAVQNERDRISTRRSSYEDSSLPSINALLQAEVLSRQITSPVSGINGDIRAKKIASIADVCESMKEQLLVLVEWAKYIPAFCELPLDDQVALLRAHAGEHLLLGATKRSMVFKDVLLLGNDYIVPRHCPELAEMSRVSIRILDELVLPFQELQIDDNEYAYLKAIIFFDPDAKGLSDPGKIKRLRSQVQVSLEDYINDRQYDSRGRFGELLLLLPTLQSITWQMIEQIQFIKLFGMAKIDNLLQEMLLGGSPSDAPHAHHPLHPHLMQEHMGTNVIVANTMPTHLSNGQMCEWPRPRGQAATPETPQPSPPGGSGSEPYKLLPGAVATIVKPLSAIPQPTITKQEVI
# Experiment: protein-binding microarray; COS-7 nuclear extract on double-stranded Agilent 4x180k PBM; binding buffer, salt, pH and temperature not given in the material; high values mean tight binding
# Details: chain copies: 2; label: 3' end of strand 1 on the slide; dsDNA, one strand shown
# Summary of the method: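 The binding signal is Agilent software's gProcessedSignal after background correction and normalization. Arrays were a custom Agilent SurePrint G3 4x180k design of double-stranded ~60-nt oligonucleotides with ~44,000 test sequences in quadruplicate, probed with nuclear extracts of COS-7 cells transiently expressing a human HNF4α isoform. Scans were made at 2-µm resolution on an Agilent G2565CA scanner.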
row,Sequence,binding signal [log2 normalized intensity]
1,AGACCTTTGACATCACCTAACTTGTGGCTGGCCTAGGGAGATTAGAGTATCGGTCGA,0.674
2,TCACAAAGGGCTGAGGTTAAAGTCCACATTGCCTAGGGAGATTAGAGTATCGGTCGA,7.04
3,AAGGTTGGTCTTAGGACCACATGAGTAAACGCCTAGGGAGATTAGAGTATCGGTCGA,-0.756
4,GCAGATGTGTCTTTATAACAGACTGTAGGCGCCTAGGGAGATTAGAGTATCGGTCGA,0.596
5,TCCAGATCAAGGATTTTTTCTTGGACTTTGGCCTAGGGAGATTAGAGTATCGGTCGA,5.42
6,TATCTTCGTATAGAAACAAGACAGAATGATGCCTAGGGAGATTAGAGTATCGGTCGA,-0.775
7,TCACAATTAAGCCAAACTTGGGTTTATGGCGCCTAGGGAGATTAGAGTATCGGTCGA,0.583
8,ATAAGGGGCAGCAAACCTACCTGAACTTTGGCCTAGGGAGATTAGAGTATCGGTCGA,3.07
9,CATTTTTTTCCACCCTCCCCTCCCCCTCCTGCCTAGGGAGATTAGAGTATCGGTCGA,6.28
10,ATTGACAAAGACCAGTGCTCTTTCTTCTCTGCCTAGGGAGATTAGAGTATCGGTCGA,-0.734
11,GCAGAGCAGTTTAGAGAAAGGGTCAAAGGTGCCTAGGGAGATTAGAGTATCGGTCGA,5.29
12,TCAGTTTCATTGCACTTTGCCCTCTCTTCAGCCTAGGGAGATTAGAGTATCGGTCGA,6.57
13,CTCTCGGGCCAGCTGTACAAATAAAGGATGGCCTAGGGAGATTAGAGTATCGGTCGA,-0.146
14,AGCTGGGCCTGTGCTGGGGACAAAAGCTGAGCCTAGGGAGATTAGAGTATCGGTCGA,-0.959
15,CATCATCTTGTAATCTGCTTCCAGTTCCATGCCTAGGGAGATTAGAGTATCGGTCGA,0.0747
16,AGAGAGTTCTATGGGATGACCTTTGAGCAAGCCTAGGGAGATTAGAGTATCGGTCGA,6.93
17,CTAGGCAATCCCATGACCTTTGTACTAATGGCCTAGGGAGATTAGAGTATCGGTCGA,7.57
18,ACACACAATAAGGACTTTGGACCGTCTTGTGCCTAGGGAGATTAGAGTATCGGTCGA,7.27
19,GACTTTGGTTGGATTTCTTGGCTTCTCTTGGCCTAGGGAGATTAGAGTATCGGTCGA,1.04

row,Sequence,binding signal [log2 normalized intensity]
1,GGCACAGTAACCTGACCCCCAGTGGAATGTGCCTAGGGAGATTAGAGTATCGGTCGA,3.32
2,GAGAGAATGACCCTTGCTTGACCCATTATGGCCTAGGGAGATTAGAGTATCGGTCGA,2.36
3,ATTCCCTCCAGCAGGGGATGCCCTTTGACCGCCTAGGGAGATTAGAGTATCGGTCGA,8.91
4,ACCTTTGCCTTCTTGACATCTCTCTCTGCAGCCTAGGGAGATTAGAGTATCGGTCGA,1.17
5,CAAACAGACCTCCCCCAACTTACTTAGTGGGCCTAGGGAGATTAGAGTATCGGTCGA,1.85
6,AGGGTGACCCCTGTGGTACAGGCAGTGACTGCCTAGGGAGATTAGAGTATCGGTCGA,1.48
7,TATTCCAGGCACAAGAATGGTCATTCTCTGGCCTAGGGAGATTAGAGTATCGGTCGA,-0.977
8,CCTTACCTCCATTAACTAACCTTTGAACCAGCCTAGGGAGATTAGAGTATCGGTCGA,6.78
9,GAGGTGTCAGCCACCCCTCCTCCTGGGGGCGCCTAGGGAGATTAGAGTATCGGTCGA,2.64
10,TGCCTTTGATCAGGGACCTTTGTTCCTTTAGCCTAGGGAGATTAGAGTATCGGTCGA,4.43
11,GCATGGCTCAGTCCAAGTCCAAAGGTCTGAGCCTAGGGAGATTAGAGTATCGGTCGA,5.39
12,CAACTGGTATGTTAGATTAGTGTGCAGCTTGCCTAGGGAGATTAGAGTATCGGTCGA,0.891
13,AGGTACAAACATACTTAGGATTTTTGTGCCGCCTAGGGAGATTAGAGTATCGGTCGA,0.442
14,ACTTTGCCCTTTTTTTCTCTCCCCTTTTAAGCCTAGGGAGATTAGAGTATCGGTCGA,2.54
15,TCCTTCAGCGTGAACTTTGACATGAGAGAAGCCTAGGGAGATTAGAGTATCGGTCGA,3.66
16,ACATTTTTATCCTTTTTTGAAGGTTAAAGTGCCTAGGGAGATTAGAGTATCGGTCGA,2.66
17,TGCTGGAGATGAGGCTCAGACCTGACCTTTGCCTAGGGAGATTAGAGTATCGGTCGA,6.49
18,AGCAGCCTCAGTGGCTCACAAATGGAGTTTGCCTAGGGAGATTAGAGTATCGGTCGA,0.801
19,CTTTGGAACCTGCCCTCTGTCCCATGGTGTGCCTAGGGAGATTAGAGTATCGGTCGA,2.48

row,Sequence,binding signal [log2 normalized intensity]
1,AAGTGGTATCCTGCAGTCAGTCTGATTGGTGCCTAGGGAGATTAGAGTATCGGTCGA,0.556
2,CTTTCTCCTCCCCTCCCCTCCCCCCACTCAGCCTAGGGAGATTAGAGTATCGGTCGA,6.94
3,TTGTATGTCCAAGGGTCACTCGACATTCATGCCTAGGGAGATTAGAGTATCGGTCGA,3.02
4,AGATCTCAGTTGGTCCAAGGTACATGTCTCGCCTAGGGAGATTAGAGTATCGGTCGA,2.34
5,AATATTCTGGCTTCTCGTGAGTATTTTTTCGCCTAGGGAGATTAGAGTATCGGTCGA,0.954
6,TTGTCCCTTTTCTATCCAGATGATCTTTACGCCTAGGGAGATTAGAGTATCGGTCGA,2.25
7,CCTCCCTCCATGCTGTAGATTGTGGAATGTGCCTAGGGAGATTAGAGTATCGGTCGA,1.81
8,TGAGAATCTGACCTTTGGTTAACTTCTTAAGCCTAGGGAGATTAGAGTATCGGTCGA,4.02
9,CACCCCCATCTATGCACTCTCACCTTGGGGGCCTAGGGAGATTAGAGTATCGGTCGA,0.591
10,TTGTTTACTCATGTGGTCCTAAGACTAACCGCCTAGGGAGATTAGAGTATCGGTCGA,-0.3
11,TTGTTTTTGCTTGGAATGCCCTTATCTCATGCCTAGGGAGATTAGAGTATCGGTCGA,2.32
12,GAGTGTCCTGCCCCCTGGAGGAGTGAGGGAGCCTAGGGAGATTAGAGTATCGGTCGA,1.34
13,GCTGGAACTCCTCCGGTCAAGATCAAGTGGGCCTAGGGAGATTAGAGTATCGGTCGA,0.207
14,CTATGACCTTTCACCTTTTAGCTTGGCATGGCCTAGGGAGATTAGAGTATCGGTCGA,4.41
15,ATTCATTCCCTAAGATTCTGGTCAAAGGTCGCCTAGGGAGATTAGAGTATCGGTCGA,7.3
16,TTGCACTGTGCTTTGTTTACTTAACCTTTGGCCTAGGGAGATTAGAGTATCGGTCGA,4.05
17,GGGACTAGCCTTATCTCAGATGAGACTTTGGCCTAGGGAGATTAGAGTATCGGTCGA,1.7
18,AAGGGCAGCAGTAACCCCCCAGGAGCGAGTGCCTAGGGAGATTAGAGTATCGGTCGA,3.54
